FBW7 act: FBW7 E3 ligase activators, primary screen, biochemical, AlphaScreen, human; F-box/WD repeat-containing protein 7 (Homo sapiens), Q969H0; AlphaScreen FBW7–phospho-cyclin E peptide binding, activator screen; normalized activity (activation), % at 26.1 µM; actives 0.13% (n = 650,000); in the data active = normalized activity above about 1.9%;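 note: purified mutant Fbw7 with reduced substrate affinity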
MITF primary: MITF inhibitors, primary screen, biochemical, AlphaScreen, human. Microphthalmia-associated transcription factor (Homo sapiens), O75030. AlphaScreen MITF homodimerization, bead proximity signal. inhibition, % at 2.6 µM. actives 0.91% (n = 650,000); in the data active = inhibition above about 50%;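 note: 0% = vehicle wells with protein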
GPR151 ag: activators of human GPR151, primary screen, cell-based, PathHunter beta-arrestin, luminescence; PathHunter beta-arrestin GPR151 cells; activation, % at 11.2 µM; actives 1% (n = 650,000); in the data active = activation above about 4.9%;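 note: 0% = median of compound wells and 100% = cells with positive control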
Target sequence (Q8TDV0 whole entry, looked up): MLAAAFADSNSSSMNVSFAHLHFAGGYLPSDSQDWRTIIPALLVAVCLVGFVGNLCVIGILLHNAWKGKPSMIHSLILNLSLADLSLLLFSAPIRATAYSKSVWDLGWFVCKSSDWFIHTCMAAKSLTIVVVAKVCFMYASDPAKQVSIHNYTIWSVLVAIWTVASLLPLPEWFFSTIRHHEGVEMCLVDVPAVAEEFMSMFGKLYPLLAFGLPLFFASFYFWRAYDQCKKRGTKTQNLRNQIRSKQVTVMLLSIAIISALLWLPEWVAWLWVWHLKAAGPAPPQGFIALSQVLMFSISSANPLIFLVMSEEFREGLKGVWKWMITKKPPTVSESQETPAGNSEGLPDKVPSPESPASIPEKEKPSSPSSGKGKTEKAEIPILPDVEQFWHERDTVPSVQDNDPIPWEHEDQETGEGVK
TEAD-YAP inh: TEAD-YAP interaction inhibition, primary screen, TEAD-YAP interaction inhibitor project, luminescence, HEK-TIYL cells. TEAD-Gal4/YAP UAS-luciferase luminescence. actives 1.4% (n = 640,000). inhibition, % at 9.12 µM; in the data active = inhibition above about 32%;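 note: 0% = median of test compound wells and 100% = reference inhibitor wells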
Starred values were filed as active, the others as inactive; . = no result given. Hits are enriched below; roughly 3.5% of the tested compounds scored in any of these assays.

SMILES	FBW7 act	MITF primary	GPR151 ag	TEAD-YAP inh
Cc1ccc2c(c1)-c1c(cnn1CC(=O)Nc1ccc3c(C)cc(=O)oc3c1)CO2	1	13	-1	49*
COc1cc(/C=N/NC(=O)Cn2c3ccccc3c(=O)c3ccccc32)ccc1O	0	13	2	53*
COCCOC(=O)c1[nH]c2c(c1C)C(=O)CC(c1ccc(F)cc1)C2 (stereo not drawn)	0	7	0	35*
O=C(c1ccccc1-c1ccccc1)N1CCN(c2ccccn2)CC1	0	19	-1	52*
CC1(C)OC(=O)C(=C/C=C/c2ccco2)C(=O)O1	0	71*	0	9
CCn1nc(CN)c2ccccc2c1=O	0	0	1	43*
CC1(C)CC(=O)C2=C(C1)Nc1ccc3ncccc3c1C2c1cccc(Cl)c1Cl (stereo not drawn)	0	2	2	3
Cc1c(C(=O)Nc2ccccc2F)sc2ncnc(N3CCc4ccccc4C3)c12	0	6	-1	-7
COc1ccc(C(CNC(=O)c2ccc(Br)cc2)N(C)C)cc1 (stereo not drawn)	0	10	1	6
CC(=O)N(Cc1ccc(F)cc1)C1=C(NCCc2ccccc2)C(=O)c2ccccc2C1=O	0	15	2	60*
Cc1ccc(/C(O)=C2/C(=O)C(=O)N(CC(C)C)C2c2cccnc2)cc1 (stereo not drawn)	0	1	0	-5
Cc1ccc(CC(=O)Nc2nc3c(s2)CCCC3)cc1	0	-9	0	26
CCN1C(=O)C2(c3ccccc31)c1c(oc3ccccc3c1=O)C(=O)N2CCO (stereo not drawn)	0	-4	1	2
CCOc1cc(/C=C(\C#N)c2nn(CCO)c(N)c2C#N)ccc1OCc1ccc(F)cc1	0	17	-2	1
CCOc1cc(C(Nc2cc(C)ccn2)c2ccc3cccnc3c2O)ccc1OCc1ccccc1 (stereo not drawn)	0	7	0	80*
O=C(CCc1ccccc1)N1CC[C@@H]2[C@H](CCCN2C(=O)[C@@H]2C[C@@H]3C=C[C@H]2C3)C1	0	2	-1	-4
COc1ccc(CN2CCN(C/C=C/c3ccccc3)CC2)c(O)c1	1	19	-1	11
COc1ccc(/C(O)=C(\C#N)c2nc3ccccc3[nH]2)cc1	0	5	2	-18
Oc1c(C(Nc2nccs2)c2ccccn2)ccc2cccnc12 (stereo not drawn)	0	43	1	76*
O=S(=O)(Nc1ccc(Cc2ccncc2)cc1)c1ccc(Cl)cc1	0	5	2	38*
CN(C)S(=O)(=O)c1cccc(C(=O)OCc2cc(=O)oc3ccc4ccccc4c23)c1	0	10	-2	-3
COc1cc2ncnc(NC3CCN(Cc4ccccc4)CC3)c2cc1OC	.	.	-4	.
O=C(NN1C(=O)c2cccc3c([N+](=O)[O-])ccc(c23)C1=O)c1ccc([N+](=O)[O-])cc1	2.6*	17	0	8
O=C(Nc1cccc(I)c1)c1cc([N+](=O)[O-])ccc1Cl	1	8	0	45*
Cc1ccccc1OCC(=O)Nc1nccs1	0	3	-10	50*
SMILES	FBW7 act	MITF primary	GPR151 ag	TEAD-YAP inh
Cc1nc(NCCNC(=O)c2ccc([N+](=O)[O-])cc2)c2c(C)c(C)sc2n1	0	-2	1	24
COc1cccc(CC(C2CCN(C(=O)C3CCCO3)CC2)N(C)C(=O)CCSC)c1 (stereo not drawn)	0	-1	-1	-3
Cc1ccnc(NC(c2ccccc2C)c2ccc3cccnc3c2O)c1 (stereo not drawn)	0	17	0	90*
COc1cc(C)c(NC(=O)Cn2cc(C(C)=O)c3ccccc32)cc1C	0	9	-1	22
c1ccc(OCCSc2nnc3sc4ccccc4n23)cc1	0	-9	-5	71*
CC(C)N1C(=O)CC(Nc2ccc(N3CCOCC3)cc2)C1=O (stereo not drawn)	0	1	0	-27
COc1cc(NC(=O)c2sc3ncnc(N(C)c4ccccc4)c3c2C)cc(OC)c1OC	0	8	0	50*
Cc1ncn(-c2ccc(Nc3ncc(Br)c(-c4cnn(C)c4)n3)cc2)n1	0	12	-2	69*
CC(O)CSc1nc2c(c(=O)[nH]c(=O)n2C)n1CCCc1ccccc1 (stereo not drawn)	0	12	0	-20
C=CCOC(=O)c1[nH]c2c(c1C)C(=O)CC(c1cc(OC)c(OC)c(OC)c1)C2 (stereo not drawn)	0	-4	0	43*
c1ccc2cc(CN3CCN(Cc4c[nH]c5ccccc45)CC3)ccc2c1	0	15	-1	11

Bioassay records from PubChem.
